The text below walks through data of PubChem BioAssay (NCI).

Compounds without any hit were thinned out: in the full panel of roughly 83,000, 20% have a hit.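 Note: values are percent growth. 100 is the growth of untreated cells, values between 100 and 0 indicate rising inhibition; between -100 and 0 indicates cell death.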 Values without a mark were called inactive. Activity calls are given as the source filed them. Rule for the calls: active = growth percent below 10; inactive = the rest.

What all share (experiment): NCI-60 one-dose screen, 48 h (100 = growth as untreated, 0 = no growth, -100 = all killed)
Common to all, as to conditions: 10 µM unless noted

Assay [1] concerns NCI-H23 lung.
Assay [2] relates to NCI-H226 lung.
In assay [3] the test system is HOP-62 NSCLC.
Assay [4] has as its system NCI-H460 lung.
In assay [5] the test system is HOP-92 NSCLC.
The test system of assay [6] is NCI-H522 lung.
Assay [7] concerns A549/ATCC NSCLC.
Assay [8] relates to 786-0 renal.
In assay [9] the test system is COLO 205 colon.
For assay [10], the system named is NCI-H322M lung.

Consider `NNCCc1ccc(NC(=O)CCCc2ccc(C(=O)Nc3ccccc3N)cc2)cc1`, for which the growth in assay [1] was 76.5%; in assay [2] it was 74.3%; in [3], 69.6%; in assay [4], 66.3%; in [5] it was 31.2%; in assay [6] it was 13.1%. The values for the growth in [7], in assay [8] and in [9] were 85.4%, 81.6% and 75.6%, respectively.
On to `COc1ccc2c(c1)CCc1[nH]nc(-c3cc(OC)c(OC)c(OC)c3)c1-2`, for which the growth in assay [1] is 12.7%; in [2], 41%; in assay [4], 3.92% (active); in [5], 32.8%; in assay [6], -22.3% (active); in [7], 5.04% (active). In addition, the growth in [8] is 3.88% (active); in [9], -64.6% (active).
As to `O=C(/C=C/c1ccc(Oc2ccc(Br)cc2)cc1)c1ccc(Br)cc1`, the growth in [1] was 95.3%; in [2], 103%; in [3], 99.9%; in [4], 105%; in assay [5], 91.6%; in assay [6] it was 91.1%. The results for the growth in assay [7], in assay [8] and in assay [9] were 94.4%, 101% and 113%, respectively.
Turning to `Cc1ccc(CNc2c3ccccc3nc3ccccc23)cc1`, the growth in assay [1] is 29.3%; in assay [2], 41.5%; in assay [10], 39.7%; in assay [4] it was 8.75% (active); in [6], 49%; in assay [7] it was 26.1%. The figures for the growth in [8] and in assay [9] were 25.4% and 0.281% (active), respectively.
In the case of `FC(F)(F)c1ccc(Cn2cc(CSc3nc4ccccc4s3)nn2)cc1`, the growth in assay [1] was 97.6%; in assay [2] it was 83.1%; in assay [3], 89%; in assay [4] it was 102%; in assay [5], 85.4%; in [6], 88.2%. Also, the growth in [7] is 90.1%; in assay [8], 98.1%; in assay [9], 103%.
Regarding `COc1cc(OC)c(/C=C/C(=O)c2c(O)cc(OC)c(C3CCN(C)CC3)c2OC)c(OC)c1`, the growth in [1] was -58.8% (active); in assay [2], -47.7% (active); in assay [3], -96.2% (active); in assay [4], -75% (active); in assay [5] it was -12.2% (active); in assay [6], -80% (active). Besides, the growth was -60.7% (active) in [7], -97.7% (active) in [8] and -96.7% (active) in [9].
As for `C=C1CC[C@@H]2C(C)(C)[C@@H](O)CC[C@@]2(C)[C@@H]1COc1ccc2ccc(=O)oc2c1`, the growth was 75.3% in assay [1]; 66.1% in [2]; 103% in assay [3]; 87.8% in [4]; 86.8% in assay [5]; 66.9% in assay [6]. Moreover, the growth in assay [7] is 58.7%; in [8], 89.6%; in assay [9], 92%.
On to `COc1cc(-c2nc3cc(Cl)c(Cl)cc3[nH]2)ccc1OCC(=O)N=Nc1c(O)[nH]c2ccc(Cl)cc12`, for which the growth is -3.62% (active) in [1]; 30.4% in assay [2]; -36.7% (active) in [3]; 5.88% (active) in [4]; -19.7% (active) in assay [5]; 4.94% (active) in [6]. In addition, the growth is 45.8% in assay [7], 2.74% (active) in assay [8] and -63.3% (active) in assay [9].
In the case of `COc1cccc(NCc2nnc(Nc3ccc(Cl)cc3)c3ccccc23)c1`, the growth in [1] was 2.05% (active); in assay [2], -22.9% (active); in [4] it was 0.101% (active); in assay [5] it was -32.8% (active); in assay [6] it was -43.8% (active); in assay [7] it was 2.56% (active). For the same compound, the figures for the growth in assay [8] and in [9] were -5.76% (active) and -22.2% (active), respectively.
As for `CCN1C(=O)N(CC)C2C1NN=c1s/c(=C3\C(=O)N(CC(C)C)c4ccccc43)c(=O)n12` (centres undefined), the growth in assay [1] was 31.1%; in [2] it was 61.5%; in assay [3], 45.6%; in [4], 5.36% (active); in assay [5] it was 66.3%; in [6], -2.72% (active). Further, the growth was 21.6% in assay [7], 37.2% in [8] and 17.6% in assay [9].
Regarding `Cc1nc2sc(C(=O)Nc3cccc(Br)c3C)c(N)c2cc1C(O)c1ccccc1` (centres undefined), the growth in assay [1] was 18.5%; in assay [2], 38.3%; in assay [3], 21.2%; in assay [4], -0.559% (active); in assay [5], 24%; in assay [6], 2.97% (active). Besides, the growth in assay [7] is 9.65% (active); in assay [8], 15.5%; in assay [9], -51.6% (active).
As to `CN(Cc1cnc2nc(N)nc(N)c2n1)c1ccc(C(=O)NC(CCC(=O)O)C(=O)O)cc1Br` (centres undefined), the growth in [1] is 31.3%; in assay [2] it was 48.4%; in assay [3], 33.5%; in [4], 16.7%; in assay [6], 43.8%; in assay [7], 26%. The figures for the growth in assay [8] and in [9] were 15.8% and 36.3%, respectively.
Regarding `C=C1C(=O)O[C@H]2[C@H]1CC/C(Cn1cc(CCC)nn1)=C\CC[C@@]1(C)O[C@@H]21`, the growth is 41.1% in [1]; -37.4% (active) in assay [2]; 73.9% in assay [3]; 61.4% in assay [4]; -11.2% (active) in [5]; -70.7% (active) in [6]. Moreover, the growth in assay [7] was 68.2%; in assay [8] it was 3.66% (active); in assay [9] it was -72.1% (active).
For `Cc1c(CN)cc(-c2ccc(Cl)cc2)n1-c1ccccc1`, the growth in assay [1] is 73.8%; in assay [2], 38.4%; in [3], 91.6%; in [4], 75.5%; in [5], 90.1%; in [6], 68%. For the same compound, the growth in assay [7] is 75.2%; in assay [8], 90.8%; in assay [9], 110%.
With `COc1ccc(/C=C(/C(=O)n2cnnn2)c2cc(OC)c(OC)c(OC)c2)cc1`, the growth was 41.8% in assay [1]; 40.7% in assay [2]; 25.6% in assay [3]; 12.7% in assay [4]; 69.3% in assay [5]; 20.6% in [6]. The growth in [7] is 29%; in assay [8], 35.5%; in assay [9], -3.15% (active).
In the case of `NC(=O)c1cccc([C@@H]2O[C@H](CO)[C@@H](O)[C@H]2O)c1`, the growth in assay [1] was 63.7%; in [2] it was 73.1%; in assay [3], 47.7%; in [4], 103%; in assay [5] it was 52.4%; in assay [6], 42.2%. Also, the growth is 71.6% in assay [7], 12.9% in [8] and 40.5% in assay [9].
With `O=C1c2ccccc2C(=O)c2c1cc1c(c2[N+](=O)[O-])OCO1`, the growth in assay [1] was 4.14% (active); in assay [2] it was 25.9%; in [3], 3.82% (active); in [4], 3.42% (active); in assay [5] it was -3.71% (active); in assay [6] it was -46.6% (active). Also, the growth in assay [7] is 49%; in [8], 2.64% (active); in [9] it was 48%.
For the compound `CC1(C)OB(O)c2cc(-c3nc4ccc5[nH]ncc5c4c4c3CCCC4)ccc21`, the growth was 62.8% in [1]; 55% in [2]; 68.2% in [3]; 34.1% in [4]; 73.9% in [5]; 77.9% in assay [6]. The growth in assay [7] was 56.4%; in [8] it was 66.1%; in [9], 80.9%.
For `COc1ccc(/C=C(/c2ccccc2)[N+](=O)[O-])c(OC)c1`, the growth was 21.1% in assay [1]; 59.9% in assay [2]; 4.17% (active) in [3]; 2.72% (active) in assay [4]; -25.4% (active) in [5]; -13.2% (active) in assay [6]. In addition, the growth is 7.88% (active) in assay [7], -66.1% (active) in [8] and -26.9% (active) in [9].
Turning to `CN(Cc1cc(Br)cc(Br)c1O)Cc1cc(Br)cc(Br)c1O`, the growth was 36.9% in assay [1]; 52% in assay [2]; 30.9% in assay [3]; 19.1% in assay [4]; 32.3% in assay [5]; 3.36% (active) in assay [6]. For the same compound, the growth in [7] is 36.8%; in assay [8], 39.9%; in assay [9], 84%.
Consider `COc1cc(/C=N/Nc2ccc(Br)cc2)cc(OC)c1OC`, for which the growth in assay [1] was 75.8%; in assay [2], 80.1%; in [4], 31.1%; in assay [5], 98.2%; in [6], 39.8%; in [7], 54.9%. In addition, the growth in assay [8] was 77.8%; in assay [9] it was 86.9%.
With `N=C(N)c1ccc(-c2ccc(-c3ccccc3)s2)cc1`, the growth is 85.5% in assay [1]; 103% in assay [2]; 74.6% in assay [3]; -16.6% (active) in assay [4]; 73.2% in assay [5]; -26.5% (active) in [6]. Further, the growth is 60.1% in assay [7], 78.8% in assay [8] and -42.9% (active) in assay [9].
Regarding `COc1ccc(-c2n[nH]c(=O)c3nc(NC(=S)Nc4ccc(Oc5ccccc5)cc4)sc23)cc1`, the growth in assay [1] is 99.7%; in assay [2], 95.5%; in assay [3], 91%; in assay [4], 101%; in [5] it was 90.1%; in assay [6], 68.9%. For the same compound, the growth in [8] was 102%; in assay [9] it was 113%.
Consider `O=C(/C=C/c1ccccc1)c1ccc(Nc2nc(Nc3ccc(F)cc3)nc(Nc3ccc(Cl)cc3)n2)cc1`, for which the growth in [1] is 83.9%; in assay [2] it was 96.1%; in assay [10] it was 94.5%; in [4], 82.1%; in [6] it was 87.6%; in assay [7] it was 112%. Also, the growth is 86.8% in assay [8] and 70.6% in assay [9].
Turning to `Cc1cn(-c2cc(NC(=O)c3cncc(C#Cc4c(N)ncc5ccc(F)cc45)c3)cc(C(F)(F)F)c2)cn1`, the growth in assay [1] is 25%; in assay [2], 36.2%; in assay [3] it was 67.3%; in [4] it was 49.2%; in [5] it was -8.98% (active); in assay [6] it was 58.1%. Moreover, the growth is 61.3% in [7], 77.1% in [8] and 11.6% in assay [9].
Consider `CCC1S/C(=N\N=C(\C)c2cc3cc(Cl)ccc3o2)N(c2ccccc2)C1=O` (centres undefined), for which the growth is 90.7% in [1]; 113% in assay [2]; 122% in [4]; 71% in assay [5]; 160% in assay [6]; 132% in assay [7]. Also, the growth in assay [8] was 85.8%; in assay [9], 118%.
On to `COc1cc(OC)c(C(=O)C(CN(C)C)CN(C)C)cc1OC`, for which the growth in assay [1] is 96.5%; in assay [2], 108%; in [3], 84.7%; in assay [4] it was 109%; in assay [5] it was 40%; in [6] it was -73.7% (active). Further, the results for the growth in assay [7], in [8] and in [9] were 109%, 7.98% (active) and -85.4% (active), respectively.
Take `NC(N)=NS(=O)(=O)c1ccc(NC2=C(I)C(=O)c3ncccc3C2=O)cc1`: the growth in assay [1] is 89.9%; in [2], 86.7%; in [3], 111%; in assay [4], 103%; in [5], 115%; in assay [6], 81%. In addition, the growth in assay [8] was 110%; in assay [9], 112%.
On to `Fc1ccc(Cn2cc(CSc3nc4ccccc4o3)nn2)cc1`, for which the growth in assay [1] is 106%; in assay [2], 92.8%; in assay [3], 87.5%; in [4], 110%; in assay [5], 113%; in [6], 83.4%. Also, the figures for the growth in assay [8] and in assay [9] were 91.1% and 114%, respectively.
As to `COc1cc(NC(=O)c2cncnc2Nc2ccc3c(ccn3Cc3ccccn3)c2)cc(OC)c1`, the growth was 68.6% in assay [1]; 76.1% in [2]; 20.5% in assay [4]; 54.2% in assay [5]; 38.9% in assay [6]; 53.9% in assay [7]. Besides, the growth in assay [8] was 49.4%; in assay [9], 44.9%.
